Only some compounds are listed: those with a hit (about 1.5% of all), similar ones and a draw of the others.
CRFR2-BP antag: antagonists of CRF-binding protein/CRF-R2 receptor complex | HEK293 CRF-R2/CRF-BP, CRF-induced calcium fluorescence | inhibition, % at 11.8 µM | actives 0.59% (n = 350,000) | AID 588475;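 active means inhibition of the ligand-induced calcium signal above about 50% at the single tested concentration, limit read from the data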
CRFBP-R2 agonist: CRF-BP/CRF-R2 complex agonism; actives 0.46% (n = 350,000); HEK293 CRF-R2/CRF-BP, calcium dye fluorescence (FLIPR); percent of saturating CRF peptide response; AID 588473; activation, % at 13.2 µM;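 active means activation of at least 50%, plus an integration ratio under a set limit after plate pattern correction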
NTR1 ag: agonists of human neurotensin receptor NTR1 | actives 0.17% (n = 330,000) | AID 493036 | activation, % at 20 µM | NTR1-U2OS beta-arrestin-GFP spot imaging, agonist mode;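 active means activation at or above 40% of the spot to cytoplasm intensity ratio, with at least 20 cells analyzed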
Target sequence (P30989 whole entry, looked up): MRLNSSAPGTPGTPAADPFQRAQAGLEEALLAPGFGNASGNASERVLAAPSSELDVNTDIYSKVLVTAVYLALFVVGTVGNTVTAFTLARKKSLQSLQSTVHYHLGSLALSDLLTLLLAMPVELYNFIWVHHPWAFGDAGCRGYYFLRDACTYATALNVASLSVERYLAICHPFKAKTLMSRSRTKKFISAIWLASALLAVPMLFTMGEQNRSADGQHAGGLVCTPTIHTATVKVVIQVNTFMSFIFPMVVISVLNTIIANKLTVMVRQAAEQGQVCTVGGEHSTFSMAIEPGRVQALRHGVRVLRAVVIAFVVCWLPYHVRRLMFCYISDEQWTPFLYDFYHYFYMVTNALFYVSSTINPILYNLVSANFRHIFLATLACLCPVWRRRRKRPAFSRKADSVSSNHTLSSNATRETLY
V-ATPase pH: alters yeast V-ATPase proton transport; actives 0.37% (n = 350,000); S. cerevisiae, pHLuorin cytosolic pH fluorescence; response, % at 10 µM; in the data active means response mostly above about 7.3%, no sharp cut-off; inactive means mostly below about 5.4%; further: actives read high
Of the large screens only hits and unclear results are named; the others gave an inactive call.

C[n+]1c2cc(N)ccc2cc2ccc(N)cc21	CRFBP-R2 agonist 224.6 (no result: NTR1 ag)
O=C(Nc1nc2n(n1)C(c1ccccc1)C=C(c1ccccc1)N2)c1ccco1 (stereo unspecified)	none
CC(=O)c1cc(F)c(N2CCCC2)cc1C	none
CC(NCc1cc(Br)ccc1OCC(N)=O)C12CC3CC(CC(C3)C1)C2 (stereo unspecified)	none
CCOc1ccccc1NC(=O)CCc1nnc2ccc(N3CCC4(CC3)OCCO4)nn12	none
COC(=O)c1ccc(C(=S)NCC2(N(C)C)CCCCC2)cc1	none
COc1ccc(NC(=O)CN(C)C(=O)c2ccc(NS(=O)(=O)c3cccc([N+](=O)[O-])c3)cc2)cc1	none
CC1CC(C)CN(CCCCOc2ccc([N+](=O)[O-])cc2)C1 (stereo unspecified)	none
CC1CCN(c2ccc(NC(=O)c3ccc([N+](=O)[O-])o3)cc2)CC1	NTR1 ag 42
O=C(O)CCNc1nc(-c2ccccc2)c2cc(Br)ccc2n1	CRFBP-R2 agonist 96
COc1cc(/C=C(\C#N)C(=O)c2ccc(O)c(O)c2)cc(I)c1O	CRFBP-R2 agonist 188
CCC(=O)Nc1ccc(S(=O)(=O)N2CCC(c3nc4ccccc4[nH]3)CC2)cc1	none
COCCCNC1=C(Cl)C(=O)c2ccccc2C1=O	none
Cc1ccc(NC(=O)CCN2C(=O)NC3(CCCC3)C2=O)cc1S(=O)(=O)N1CCOCC1	none
NC(=O)C1CCN(C(=O)C2CCC(=O)N(C3CCCCCC3)C2)CC1 (stereo unspecified)	none
COC(=O)c1cn(NC(=O)c2ccc(F)cc2)c(=O)c2ccccc12	CRFR2-BP antag 104.7
O=C(O)c1ccc(-c2nc(-c3ccc(Cl)cc3Cl)cs2)cc1	CRFR2-BP antag 67.3
O=C(O)Cn1c(=O)c(-c2ccccc2)nc2ccccc21	none
COC(=O)C1=NN(C(=O)c2cccc(Br)c2)C(O)(c2ccc(Cl)cc2)C1 (stereo unspecified)	CRFBP-R2 agonist 99
CC1CCc2c(C(=O)NCc3ccccn3)csc2C1 (stereo unspecified)	none
COc1cccc(CN(CC(=O)NCc2ccccc2)C(=O)c2csnn2)c1	none
Cc1ccc(OCCOc2ccc(Cl)cc2Cl)c([N+](=O)[O-])n1	none
COc1ccc(C(CC(=O)Nc2ccc(F)cc2)c2ccccc2)cc1 (stereo unspecified)	CRFR2-BP antag 52
COc1cccc(NC(=S)NC(=O)Cc2ccc(Cl)cc2)c1	CRFBP-R2 agonist 68
COc1ccc(-n2c(O)c(/C=N/NS(=O)(=O)c3ccc(C)cc3)c3ccccc3c2=O)cc1OC	CRFBP-R2 agonist 101.5
O=C(c1nc2n(n1)C(c1ccc(Cl)cc1)C=C(c1ccccc1)N2)N1CCOCC1 (stereo unspecified)	CRFBP-R2 agonist 97
Nc1nc(-c2cccnc2)nn1C(=O)c1ccc(Cl)cc1	none (no result: NTR1 ag)
COc1ccc(F)cc1S(=O)(=O)NCC(=O)NCc1cc(=O)n(C)c(=O)n1C	CRFR2-BP antag 76.5
NNC(=O)[C@H](Cc1ccccc1)NC(=O)NCCc1ccccc1	none
Cc1c(Cl)cccc1N=Cc1ccc([N+](=O)[O-])s1	V-ATPase pH 20
Cc1ccc(OCCN(C)C(=O)C2CCC(=O)N(CC3CCCCC3)C2)cc1 (stereo unspecified)	none
CCOC(=O)C(CCCCOc1ccc([N+](=O)[O-])cc1)C(=O)OCC	CRFR2-BP antag 62
CCOc1ccc(S(=O)(=O)NCCC(=O)N(C)CC(=O)Nc2ccc(N3CCOCC3)cc2)cc1	none
Cc1ccc(-n2c(Cl)c(Cl)[nH]c(=O)c2=O)cc1	CRFR2-BP antag 51
Nc1nc(SCc2ccc(F)cc2)ns1	V-ATPase pH 24.4
CN(C)CCCN1C(=O)c2cccc3c([N+](=O)[O-])ccc(c23)C1=O	CRFR2-BP antag 81, CRFBP-R2 agonist 56 (no result: NTR1 ag)
N#CC1=C(N)SC(N)=C(C#N)C1Cc1ccccc1	none
Cc1ccc(S(=O)(=O)N2CCN(C(=O)COc3ccc(C)nc3[N+](=O)[O-])CC2)c(C)c1	CRFR2-BP antag 77.8
CN(C)c1ccc(/C=C/C(=O)c2cccnc2)cc1	CRFBP-R2 agonist 120
COc1ccc(C(=O)Cn2c(C(C)=O)nc3ccccc32)cc1	none (no result: NTR1 ag)
O=P(c1ccccc1)(c1ccccc1)c1cc(S(=O)(=O)O)ccc1O	CRFBP-R2 agonist 115
CC(=O)N(Cc1c(C)nn(-c2ccccc2)c1Cl)c1ccc(Cl)cc1	none
CC(=O)Nc1ccc(C=NNc2ccc([N+](=O)[O-])cc2S(=O)(=O)Nc2ccccc2C(=O)O)cc1	none
CN1CC=C2C(C#N)=C(N)C(C#N)(C#N)[C@H](c3cccs3)[C@H]2C1	CRFBP-R2 agonist 53 (no result: NTR1 ag, V-ATPase pH)
O=C1c2cc(Br)ccc2N(Cc2ccc(Br)cc2)S(=O)(=O)C1c1cc(Cl)c(Cl)cc1[N+](=O)[O-] (stereo unspecified)	none
